Here are results for 19 compounds from the supplement of paper PMC4206467.

Each structure is given as a SMILES string.

The experiment has as its system Perkinsus marinus PRA240. Description: ATP content (proliferation) relative to DMSO control; higher = more parasite growth (less inhibition). Particulars: 20 µM; 4 days. As to the method:
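Perkinsus marinus PRA240 trophozoites (2-5x10^6 cells/ml, 100 µl, 96-well) were exposed once to MMV Malaria Box compounds at 20 µM (0.1% DMSO) in triplicate. ATP content (ATPlite bioluminescence) was read at day 4 post-exposure and normalised to DMSO + cells control wells (100% activity). Compounds were identified by joining plate and well to the Malaria Box list.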
`CCOc1ccc2nc(C)cc(Nc3ccc(N(C)C)cc3)c2c1` showed an ATP content of 86.6%.
Under `Cc1ccc(S(=O)(=O)c2c(COC(=O)c3cccc(C)c3)c(-c3ccccc3)nn2C)cc1` stands 162%.
Under `CCN(CC)CCNc1ncnc2c1[nH]c1ccc(Br)cc12` stands 141%; under `COc1ccc(C(=O)C(CCC(CNC(C)(C)C)C(=O)c2ccc(OC)cc2)CNC(C)(C)C)cc1` (centres undefined), 120%; under `c1ccc2c(NCCc3c[nH]c4ccccc34)c3ccccc3nc2c1`, 179%.
The value for `CCOC(=O)C1=CN(C)C=C(C(=O)OCC)C1c1cc(Br)c(OCC)c(OC)c1` was 121%; that for `Oc1ccccc1CN1CCC2(CCCN(Cc3ccccc3F)C2)C1` (centres undefined) was 70.1%.
`Cn1c(C(=O)c2cccc3ccccc23)nc2ccccc21` displayed an ATP content of 55.5%.
The value for `Cc1[nH]c(-c2ccc(F)cc2)cc1C(=O)NC1CCN(Cc2ccccc2)CC1` was 108%.
The value for `Cc1cc(N2CCN(C3CCCC3)CC2)n2c(nc3ccccc32)c1C#N` was 161%; that for `COc1cc2cc(C(=O)Nc3ccccc3)c(N)nc2cc1OC` was 44.3%.
Under `COc1cccc(C2(C)Nc3ccccc3-c3nc4ccccc4n32)c1` (centres undefined) stands 144%; under `COc1ccc(-c2nonc2NC(=O)c2cccc(Cl)c2)cc1OC`, 135%; under `CN(C)c1ccc(-c2nc3cc(N)ccc3[nH]2)cc1`, 0.856%.
Compound `c1ccc(C2=Nc3ccccc3N=C(c3ccccc3)c3ccccc32)cc1` registered an ATP content of 117%.
The value for `O=C(NC1CCN(Cc2ccccc2)CC1)c1cc2nc(-c3ccc(Cl)s3)cc(C(F)(F)F)n2n1` was 118%; that for `Cc1ccc(Cl)cc1N1CCN(CCCNC(=O)C2CCN(c3nc4ccccc4[nH]3)CC2)CC1` was 87.1%; that for `CN1CCN(c2c3c(c(C#N)c4nc5ccccc5n24)CCC3)CC1` was 140%.
The value for `O=C(Nc1ccc(F)c(Cl)c1)Nc1ccc(Cl)c(Cl)c1` was 46.8%.
